Test [1] can be described thus: ACEA_ER_80hr: ACEA Biosciences xCELLigence Real-Time Cell Analysis on Estrogen Receptor Agonism for Proliferation (AID 2282667; active = hit-call score of the fitted dose curve at least 0.9, where 1 is the maximum). To be noted: T47D proliferation, impedance (xCELLigence), 80 h. The gist of the method:
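T-47D cells monitored by electrical impedance (xCELLigence) with compound present throughout; 80 h timepoint, positive-direction fitting versus DMSO. Eight-point 1:4 dilutions from 100 uM final, duplicate plates.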

The nature of test [2]: APR_HepG2_CellCycleArrest_24hr: Apredica 24-hour HepG2 Assay for Cell Cycle Arrest (AID 2282905).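 Also: cell cycle arrest scored as ratio of 2N to 4N nuclear DNA content.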 To be noted: imaging, actives raise or lower the signal. The gist of the method: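 Cell cycle arrest is scored from nuclear DNA content measured by high-content imaging of Hoechst 33342-stained HepG2 cells following 24-hour treatment at ten concentrations up to 200 uM, with DMSO as baseline.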

Test [3] can be described thus: APR_HepG2_NuclearSize_24hr: Apredica 24-hour HepG2 Assay for Nuclear Size (AID 2282907). Conditions: high-content imaging, actives raise or lower the signal. The gist of the method: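 Compounds in DMSO (final 0.5%) were added to human HepG2 hepatoma cells at ten concentrations up to 200 uM for 24 hr. Fixed nuclei were stained with Hoechst 33342, and nuclear diameter was quantified from automated images.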

Test [4] can be described thus: APR_HepG2_CellLoss_24hr: Apredica 24-hour HepG2 Assay for Cell Loss (AID 2282908).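 As to AC50: fit in both directions so a hit may be cell loss or gain.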 Conditions: high-content imaging. The gist of the method: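 Cell number is quantified by fluorescence imaging of Hoechst 33342-stained nuclei following dosing at 0.39–200 uM in 0.5% DMSO. Curves are fitted in both directions from the DMSO baseline.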
A short description of test [5]: APR_HepG2_MicrotubuleCSK_24hr: Apredica 24-hour HepG2 Assay for Microtubule CSK Stabilty (AID 2282909). Conditions: HepG2 microtubule cytoskeleton imaging, actives raise or lower the signal. The gist of the method: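 Steps: dose HepG2 for 24 h (0.39–200 uM, 0.5% DMSO); fix 30 min in 3.7% formaldehyde at room temperature; permeabilize; stain alpha-tubulin 60 min; image microtubule cytoskeleton at 20x. Signal change fitted in both directions relative to DMSO.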

A short description of test [6]: APR_HepG2_MitoticArrest_24hr: Apredica 24-hour HepG2 Assay for Mitotic Arrest (AID 2282910). Conditions: high-content imaging, actives raise or lower the signal. In a few lines: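 Compounds are dosed onto HepG2 cells across ten concentrations up to 200 uM for 24 hr. Cells are then fixed in 3.7% formaldehyde, permeabilised, and labelled for phospho-histone H3 and nuclei; images are scored by cell cycle analysis and fitted bidirectionally relative to DMSO.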

Test [7] can be described thus: APR_HepG2_MitoMembPot_24hr: Apredica 24-hour HepG2 Assay for Mitochondrial Membrane Potential (AID 2282911). To be noted: imaging, actives raise or lower the signal. The gist of the method:
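HepG2 cells exposed 24 h to 0.39–200 uM compounds in duplicate, 0.5% v/v DMSO final. MitoTracker Red CMXRos 250 nM loaded 30 min before formaldehyde fixation; high-content imaging at 20x, bidirectional fit versus DMSO.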

A short description of test [8]: APR_HepG2_MitoMass_24hr: Apredica 24-hour HepG2 Assay for Mitochondrial Mass (AID 2282912). Conditions: high-content imaging, actives raise or lower the signal. In a few lines:
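The liver line HepG2 was dosed in duplicate across a 0.39–200 uM series, with final DMSO held at 0.5% v/v, and harvested at 24 hr. High-content imaging measured mitochondrial dye staining.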

Test [9] can be described thus: APR_HepG2_p53Act_24hr: Apredica 24-hour HepG2 Assay for p53 Activation (AID 2282913).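 Also: p53 protein immunofluorescence averaged per cell in HepG2 with Hoechst nuclei.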 To be noted: high-content imaging, actives raise or lower the signal. The gist of the method:
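HepG2 cells exposed 24 h to compounds at 0.39–200 uM in duplicate, 0.5% v/v DMSO final; fixed, permeabilized, stained with anti-p53 antibody and Hoechst 33342; fluorescence imaging; bidirectional curve fit versus DMSO.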

Test [10] can be described thus: APR_HepG2_CellCycleArrest_72hr: Apredica 72-hour HepG2 Assay for Cell Cycle Arrest (AID 2282914). Conditions: high-content imaging, actives raise or lower the signal. The gist of the method: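 HepG2 cells exposed 72 h in duplicate to 0.39–200 uM compound, 0.5% DMSO final. Formaldehyde-fixed, Hoechst 33342-stained nuclei imaged at 20x, six fields per well; DNA content per valid cell quantified by cell-cycle image analysis, bidirectional fit versus DMSO.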

Test [11] can be described thus: APR_HepG2_CellLoss_72hr: Apredica 72-hour HepG2 Assay for Cell Loss (AID 2282915). Conditions: high-content imaging. The gist of the method:
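Cell number comes from Hoechst 33342-labelled nuclei, imaged at 20x after 3.7% formaldehyde fixation. Dosing was 0.39–200 uM, ten concentrations in duplicate, 0.5% DMSO final, for 72 h. Bidirectional fit relative to DMSO baseline.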

Test [12] is described as follows: APR_HepG2_P-H2AX_72hr: Apredica 72-hour HepG2 Assay for H2AX Phosphorylation (AID 2282916).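 Also: phospho-histone H2A.x immunostain intensity per cell marking DNA damage.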 To be noted: imaging, actives raise or lower the signal. In a few lines: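 Following 72 hr treatment with 0.39–200 uM compound, HepG2 cells were formaldehyde-fixed, permeabilized and stained for phospho-H2A.x; signal was measured by high-content imaging and fitted bidirectionally against DMSO controls.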

The nature of test [13]: APR_HepG2_MitoMembPot_72hr: Apredica 72-hour HepG2 Assay for Mitochondrial Membrane Potential (AID 2282917). Conditions: imaging, actives raise or lower the signal. In a few lines:
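Membrane potential read by MitoTracker Red CMXRos (250 nM, 30 min, pre-fixation) fluorescence imaging of HepG2 after 72 hr exposure. Ten concentrations, 0.39–200 uM, duplicate wells, 0.5% DMSO; fitted in both directions against DMSO baseline.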

The nature of test [14]: APR_HepG2_MitoticArrest_72hr: Apredica 72-hour HepG2 Assay for Mitotic Arrest (AID 2282918). To be noted: high-content imaging, actives raise or lower the signal. The gist of the method: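 HepG2 cells treated 72 h at 0.39–200 uM, 0.5% DMSO final; formaldehyde-fixed, stained with Hoechst 33342 and phospho-histone H3 antibody, imaged by high-content fluorescence; bidirectional fit versus DMSO.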

The nature of test [15]: APR_HepG2_MicrotubuleCSK_72hr: Apredica 72-hour HepG2 Assay for Microtubule CSK Stabilty (AID 2282919). To be noted: HepG2 microtubule cytoskeleton, high-content imaging, actives raise or lower the signal. In a few lines:
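Read-out is tubulin fluorescence intensity from high-content imaging of HepG2 cells, with nuclei identified by Hoechst 33342. Treatment lasts 72 h at 0.39–200 uM, and curves are fitted bidirectionally against the DMSO negative control.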

A short description of test [16]: APR_HepG2_P-H2AX_24hr: Apredica 24-hour HepG2 Assay for H2AX Phosphorylation (AID 2282920). Conditions: high-content imaging, actives raise or lower the signal. The gist of the method:
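HepG2 cells dosed 24 h at 0.39–200 uM (10 points, duplicate, 0.5% DMSO final). Formaldehyde-fixed and permeabilized, then immunostained for phospho-H2A.x with Hoechst. Fluorescence quantified by high-content imaging, fitted bidirectionally versus DMSO.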

Test [17] is described as follows: APR_HepG2_StressKinase_72hr: Apredica 72-hour HepG2 Assay for Stress Kinase (AID 2282921). To be noted: HepG2 stress kinase (phospho-c-Jun) imaging, actives raise or lower the signal. The gist of the method: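 Fluorescence intensity of Cy3-tagged anti-phospho-c-Jun antibody, quantified per cell from Hoechst-defined nuclei across six images per well, served as the read-out following 72 h exposure (0.39–200 uM, 0.5% v/v DMSO).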

The nature of test [18]: APR_HepG2_p53Act_72hr: Apredica 72-hour HepG2 Assay for p53 Activation (AID 2282923).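 Also: average cellular p53 protein immunofluorescence intensity in HepG2 cells.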 Conditions: high-content imaging, actives raise or lower the signal. The gist of the method: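 HepG2 monolayers receive test compounds in duplicate at ten concentrations (0.39 through 200 uM) for 72 hr. They are then formaldehyde-fixed, antibody-labelled for p53, Hoechst-stained and imaged, with activity fitted bidirectionally versus DMSO.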

Test [19] can be described thus: APR_HepG2_MitoMass_72hr: Apredica 72-hour HepG2 Assay for Mitochondrial Mass (AID 2282924).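 Also: MitoTracker Red CMXRos stain intensity per cell imaged as mitochondrial mass.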 To be noted: high-content imaging, actives raise or lower the signal. The gist of the method: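 HepG2, 72 hr cmpd, 10 conc 0.39–200 uM in dup, DMSO 0.5% v/v. MitoTracker Red CMXRos 250 nM 30 min pre-fix; formaldehyde 3.7% fix 30 min RT. HCS imaging, gain/loss fit vs DMSO.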

A short description of test [20]: APR_HepG2_StressKinase_24hr: Apredica 24-hour HepG2 Assay for Stress Kinase (AID 2282922). Conditions: HepG2 stress kinase (phospho-c-Jun) imaging, actives raise or lower the signal. The gist of the method:
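HepG2, 24 hr dosing, 0.39–200 uM in duplicate, 0.5% DMSO; formaldehyde fix (3.7%), 0.5% Triton X-100; anti-phospho-c-Jun + Cy3 secondary, Hoechst counterstain; ArrayScan imaging; bidirectional curve fit vs DMSO baseline.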

Usually AC50 stands for the concentration at which the activity in the assay is half-maximal.

“And” between values parts separate entries of the source, which are not always exact repeats. Equal entries are not always repeated. Results filed as inconclusive are left out. Some compounds were tested as several samples or in several runs, with calls that do not always agree. The source made the active and inactive calls. The calls were made as follows, unless noted: active = hit-call score of the fitted dose curve at least 0.9, where 1 is the maximum; inactive = score below 0.9.

For `O=C(O)Cc1cc(I)c(Oc2cc(I)c(O)c(I)c2)c(I)c1`, the result in test [1], in test [3], in test [4], in test [5], in test [6] and in test [7] was inactive. Further, the result in test [8], in test [11], in [12], in [13], in test [14] and in test [15] was inactive. Moreover, the outcome in test [16], in test [17], in test [18] and in test [19] was inactive. Besides, the results for the AC50 in test [2], in [9] and in test [10] were 109 µM (active), 72.2 µM (active) and 72.5 µM (active), respectively.
Take `CCCOC(=O)c1ccc(O)cc1`: the AC50 in [1] was 2.7 µM (active). In addition, the call in test [2], in test [3], in [4], in [5], in test [6] and in test [7] was inactive. Also, the molecule was called inactive in test [8], in [9], in test [10], in test [11], in test [12] and in [13]. The molecule was classed as inactive in test [14], in [15], in [16], in test [17], in [18] and in [19].
As to `O=c1c(-c2ccc(O)cc2)coc2cc(O)ccc12`, the AC50 in test [1] was 330 nM (active) and 318 nM (active) and 427 nM (active). Moreover, the molecule was classed as inactive in test [2], in [3], in test [4], in test [5], in test [6] and in test [7]. For the same molecule, the molecule was called inactive in test [8], in test [9], in test [10], in test [11], in [12] and in test [13]. Besides, the call in test [14], in [15], in [16], in test [17], in [18] and in test [19] was inactive.
As to `CCc1nn(C2CCCCC2)c2cc(C3(C#N)CCC(C(=O)O)CC3)ccc12` (stereo unspecified), the outcome in [1], in test [2], in [3], in [4], in test [5] and in [6] was inactive. Besides, the molecule was classed as inactive in test [7], in [8], in test [9], in [10], in [13] and in [15]. Further, the outcome in test [16], in [17], in test [20] and in [19] was inactive. The AC50 in [11] was 33.3 µM (active); in [12] it was 84 µM (active); in test [14], 80.7 µM (active); in test [18], 97.7 µM (active).
For the molecule `CC(O)C(=O)O` (stereo unspecified), the result in [1] was inactive.
On to `O=C(/C=C/c1ccc(O)cc1)CC(=O)/C=C/c1ccc(O)cc1`, for which the call in [1], in [2], in test [4], in [5], in test [7] and in [9] was inactive. Further, the outcome in [10], in [11], in [13], in test [14], in test [15] and in test [16] was inactive. Also, the outcome in [18] was inactive. For the same molecule, the AC50 in [3] was 68.6 µM (active); in test [6], 24.6 µM (active); in test [8], 61 µM (active); in [12], 32.1 µM (active); in test [17], 27.1 µM (active); in test [19], 46.3 µM (active).
As to `c1ccc2cc3c(ccc4ccccc43)cc2c1`, the AC50 in test [1] was 11.7 µM (active) and 2.92 µM (active); in test [2], 67.6 µM (active); in test [4], 48.1 µM (active); in test [6], 65.7 µM (active); in [7], 63 µM (active); in test [8] it was 55.8 µM (active). The concentration at half-maximal activity (AC50) was 103 µM (active) in test [9]; 17.4 µM (active) in test [10]; 9.42 µM (active) in test [11]; 73.6 µM (active) in test [13]; 27.6 µM (active) in test [14]; 51 µM (active) in [16]. The outcome in test [1], in test [3], in test [12], in [15], in test [17] and in test [18] was inactive. For the same molecule, in test [19], the molecule was classed as inactive.

The record behind these values is PubChem BioAssay (EPA / NIEHS).
